FBPA Giardia inh: Giardia lamblia aldolase inhibition. A8B2U2. purified Giardia FBPA. Potency, µM (titrated, usually from 59.6 µM), for the others: at the top dose activity, negative = inhibition, most hits filed as inhibitors. 290,000 tested, 0.71% active; note: potency is the fitted concentration of half-maximal effect; nearly all actives have a fitted effect of over 55% in size
Target sequence (A8B2U2 whole entry, looked up): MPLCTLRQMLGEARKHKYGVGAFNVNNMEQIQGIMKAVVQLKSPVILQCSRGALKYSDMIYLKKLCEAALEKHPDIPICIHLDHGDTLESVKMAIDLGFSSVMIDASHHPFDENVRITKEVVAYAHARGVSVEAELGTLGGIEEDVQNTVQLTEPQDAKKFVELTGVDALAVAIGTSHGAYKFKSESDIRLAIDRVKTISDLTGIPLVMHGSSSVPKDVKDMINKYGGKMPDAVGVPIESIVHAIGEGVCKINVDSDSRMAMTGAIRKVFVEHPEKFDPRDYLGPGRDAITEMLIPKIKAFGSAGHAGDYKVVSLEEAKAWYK
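Giardia FBPA (40 nM reagent) was preincubated 10 min at RT with compound (up to 57.5 uM final), then substrate plus GAPDH/TPI/NAD/arsenate coupling system with diaphorase/resazurin was added; resorufin fluorescence (525/598 nm) was read after 20 min.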
Tb PYK inh: inhibitors of Trypanosoma brucei pyruvate kinase; TbPYK enzyme, Kinase-Glo Plus ATP luminescence, 45 min; AID 624173; Potency, µM (series often up to 76.8 µM), for the others: top-dose activity, negative = inhibition, actives largely listed as inhibitors; 410,000 tested, 0.12% active; Q57TT1; note: potency is the fitted concentration of half-maximal effect; nearly all actives have a fitted effect of over 50% in size
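Enzyme and substrate buffer are dispensed first and compound is pin-transferred. ADP at 130 uM final then starts the reaction, which runs 45 min at room temperature. Detection reagent is added for 10 min before luminescence is imaged.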
HCMV inh: blocks human cytomegalovirus replication | activity change, negative = inhibition, % at 57.5 µM | HFF cells, HCMV-luciferase reporter, 72 h; active compounds read low | 410,000 tested, 4.5% active; in the data active = activity change below about -60%; inconclusive = no clear call, values can overlap the other calls; inactive = above about -39%
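Two-dose cell screen: HFF monolayers treated with compounds and infected with luciferase-expressing HCMV at 1 PFU/cell, 72 h at 37C, then lysed for luciferase measurement.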
FMDV antiviral: antivirals against foot and mouth disease virus; FMDV antiviral cell-based qHTS; Potency, µM (top dose mostly 57.9 µM), without a hit: top-dose activity change, negative = inhibition, actives largely listed as inhibitors; 410,000 tested, 1.2% active; AID 1159524; calls by dose curve; tested in HEK293T cells; note: read-out not given here; potency is the fitted concentration of half-maximal effect; nearly all actives have a fitted effect of over 45% in size
Sm TGR inh: S. mansoni TGR enzyme inhibition. Q962Y6. Potency, µM (highest dose often 114 µM), for the others: at the top dose activity change, negative = inhibition, hits mostly inhibitors. 360,000 tested, 3% active. purified TGR, DTNB reduction, TNB absorbance 405 nm; note: potency is the fitted concentration of half-maximal effect; nearly all actives have a fitted effect of over 60% in size
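First, TGR (20 nM dispensed) and NADPH were mixed with compound. Second, a 15 min room-temperature incubation followed. Third, further NADPH and then DTNB were added to start the reaction. Finally, TNB absorbance was monitored kinetically.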
RE007 growth inh: less growth of the S. pombe RE007 Vpr strain | S. pombe RE007 Vpr strain, BacTiter-Glo ATP luminescence, 24 h | Potency, µM (top dose mostly 92.2 µM), inactives show at the highest dose activity change, negative = less growth, usual class: inhibitors | 360,000 tested, 0.21% active | AID 651644; active = well fitted falling curve with a large enough effect; inconclusive = small, poorly fitted or top-dose-only effect; inactive = no such curve, though single readings can be large or run the other way; note: potency is the fitted concentration of half-maximal effect; nearly all actives have a fitted effect of over 50% in size
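Fission yeast RE007 carrying one integrated HIV-1 vpr copy, seeded at OD 0.01 in PMG+AL medium with 23 nL pinned compound. Grown 24 h at 30 degrees; viability read by BacTiter-Glo luminescence after 5 min.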
Numbers without * were called inactive; [ ] = another dose, or the depositor's remark. A selection: hits, their analogues and other compounds. The true share with any hit is near 7.7%. Unless noted, calls come from the whole dose curve; as a rule, active = well fitted curve in the direction sought with a large enough effect; inconclusive = small, poorly fitted or top-dose-only effect, or another doubt; inactive = no such curve, though single readings can be large; an effect the other way counts as inactive or inconclusive. % is set by controls: 0 for no effect and ±100 for the full control effect.

Screening COc1ccc(-c2nnc(SCC(=O)Nc3ccc(C)cc3)n2C)cc1 returned FBPA Giardia inh 0%, Tb PYK inh -8%, HCMV inh -2, Sm TGR inh 0% and RE007 growth inh 10%.
COc1ccc(NC(=O)N2CCCC3(CCN(C(=O)c4cnccn4)CC3)C2)cc1 was read as FBPA Giardia inh -9%, Tb PYK inh 1% and FMDV antiviral -8%.
For COc1ccc(Cn2cnc3cnc(-c4cc(OC)c(OC)c(OC)c4)cc32)cc1OC the results were HCMV inh 39.
CC(=O)c1ccc(OC2C(O)COC2/C=C/c2ccc(Cl)cc2)cc1 (stereo not given) was read as FBPA Giardia inh 2%[12.9 µM].
`COc1ccccc1CCNC(=O)c1ccc2c(c1)c(C)c(C)n2C` gave Tb PYK inh -6%[15.4 µM], HCMV inh 0, FMDV antiviral 24% and Sm TGR inh -2%.
O=C1Nc2ccccc2Nc2ccc([N+](=O)[O-])cc21 was read as FBPA Giardia inh -19%, Tb PYK inh -8%, HCMV inh -6, FMDV antiviral -2%, Sm TGR inh -16% and RE007 growth inh 2%.
For OC(c1cccnc1)c1ccc2c(c1)CN(Cc1cccc3c1OCO3)CCO2 (stereo not given) the results were FMDV antiviral 0%.
Screening CSc1ccc(CCNC(=O)c2ccc3c(c2)nc2n3CCCCC2)cc1 returned Tb PYK inh 1%, HCMV inh -76*, FMDV antiviral -28% and Sm TGR inh 2%.
For O=c1ccc2ccc(O)c(O)c2o1 the results were FBPA Giardia inh 10µM*.
`Cc1cnc(CNc2ncncc2-c2ccoc2)cn1` gave FBPA Giardia inh -22% and FMDV antiviral -13%.
CCC(=O)Nc1cc(-c2nc3ccccc3s2)c(Cl)cc1Cl was read as Tb PYK inh -13%, HCMV inh -101*, FMDV antiviral 2% and Sm TGR inh -10%.
`Cc1ccc(-c2noc(CCCC(=O)NC3CCCCC3)n2)cc1` gave FBPA Giardia inh -2%, Tb PYK inh 3%, HCMV inh -77*, FMDV antiviral inconclusive, Sm TGR inh -10% and RE007 growth inh 1%.
COc1ccc(CNc2ncnc3sccc23)cc1 was read as FBPA Giardia inh 8%, Tb PYK inh -5%, HCMV inh -73*, FMDV antiviral inconclusive, Sm TGR inh 3% and RE007 growth inh 5%.
COc1ccccc1NC(=O)CSc1nncn2c1cc1sccc12 was read as Tb PYK inh -3%, HCMV inh inconclusive, FMDV antiviral -15% and Sm TGR inh 5%.
For Cc1cc(C)n(CCNC(=O)CC2C(=O)NCCN2Cc2ccccc2C(F)(F)F)n1 (stereo not given) the results were FBPA Giardia inh -18%, Tb PYK inh -8%, HCMV inh -2, FMDV antiviral -10%, Sm TGR inh 35µM* and RE007 growth inh 3%.
For O=c1c2sc3ccccc3c2n(Cc2ccccc2)c(=O)n1CCc1ccccc1 the results were Tb PYK inh -3%, HCMV inh 21, FMDV antiviral 0% and Sm TGR inh 9%.
Screening CCN1CCN(C(=O)c2ccc3c(c2)N(Cc2ccc(Cl)cc2)C(=O)c2ccccc2S3(=O)=O)CC1 returned Tb PYK inh 0%, HCMV inh -61*, FMDV antiviral -14% and Sm TGR inh 1%.
`CC(C)(C)c1ccc(C(=O)NCCOc2ccccc2)cc1` gave FBPA Giardia inh -9%, Tb PYK inh 0%, HCMV inh inconclusive, FMDV antiviral 20µM*, Sm TGR inh 2% and RE007 growth inh 4%.
C/C(CCc1oc2ccc(Br)cc2c1-c1ccc(C)o1)=N/O was read as FBPA Giardia inh 0%, Tb PYK inh -10%, HCMV inh -39, FMDV antiviral inconclusive, Sm TGR inh 40µM* and RE007 growth inh -17%.
`Nc1nc(Nc2ccccc2)nc(NCc2ccccc2)c1[N+](=O)[O-]` gave FBPA Giardia inh -10%, Tb PYK inh 3%, HCMV inh -75*, FMDV antiviral inconclusive, Sm TGR inh 4% and RE007 growth inh 8%.
`N#Cc1nc(NCCO)nc(Nc2ccccc2)n1` gave FBPA Giardia inh 2%.
O=C(Nc1cccc(F)c1)C1CCCN(S(=O)(=O)c2cnc[nH]2)C1 (stereo not given) was read as Tb PYK inh 8%, HCMV inh -62*, FMDV antiviral -21%, Sm TGR inh 2% and RE007 growth inh 11%.
Cc1c(N/C=C(\Cl)C(=O)C(F)(F)F)c(=O)n(-c2ccccc2)n1C was read as FBPA Giardia inh -25%, Tb PYK inh -2%, HCMV inh 23, FMDV antiviral -1%, Sm TGR inh 14µM* and RE007 growth inh 7%.
Screening C[n+]1c2n(c3ccccc31)N=C(c1ccccc1)CS2 returned FBPA Giardia inh -15%, Tb PYK inh 2%, HCMV inh -92*, FMDV antiviral inconclusive, Sm TGR inh -7% and RE007 growth inh -28%.
`CCN1CCN(c2cc(C)c3cc(NC(=S)N4CCN(c5ccccc5)CC4)ccc3n2)CC1` gave FBPA Giardia inh -8%, Tb PYK inh -2%, HCMV inh -61*, FMDV antiviral 9%, Sm TGR inh -6% and RE007 growth inh 2%.
`COc1ccccc1CNc1nc(-c2ccco2)nn1S(=O)(=O)c1ccc(C)cc1` gave Tb PYK inh 2%, HCMV inh -1, FMDV antiviral -9% and Sm TGR inh 3%.
Screening O=S(=O)(CCOc1ccccc1)c1nc2ccccc2[nH]1 returned FBPA Giardia inh 25%, Tb PYK inh 6%, HCMV inh -69*, FMDV antiviral -20%, Sm TGR inh 13µM* and RE007 growth inh 0%.
For COc1ccc(-n2nc(C(=O)Nc3ccc(C(C)=O)cc3)nc2-c2ccccc2)cc1 the results were Tb PYK inh 0%, HCMV inh -3, FMDV antiviral -22% and Sm TGR inh -3%.
For O=C(NCCc1ccccc1)c1cnc2sc(N3CCCCCC3)nn2c1=O the results were Tb PYK inh -6%, HCMV inh 19, FMDV antiviral inconclusive and Sm TGR inh -3%.

Screening data (PubChem)
